Rows were chosen to be rich in hits. Some 3.3% of all compounds tested hit in one or more screens of this group.
SMARCA2 activ: increases SMARCA2 function in MMTV reporter cells; MG213 cells, MMTV-luciferase reporter, dexamethasone, overnight; activation, % at 9.1 µM; 370,000 tested, 1% active; AID 652017; in the data active = activation above about 7.8%;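 also: 0% = vehicle wells and 100% = reference activator wells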
697 NFkB inh: lowers PMA/ionomycin-induced NF-kB signal in 697 B cells; 697 B-cell NF-kB luciferase reporter, 16 h; inhibition, % at 4 µM; 330,000 tested, 0.33% active; AID 435022; in the data active = inhibition above about 35%
esBAF inh: blocks esBAF chromatin remodeling in mouse ES cells; Bmi1-luciferase knock-in reporter, 24 h; 100% = twice the neutral-well signal; reporter increase, % at 12.5 µM; 350,000 tested, 2% active; in the data active = activation above about 40%;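 also: 0% = median of the plate's neutral control wells and 100% = double that signal; a rise in the Bmi1 reporter signal indicates esBAF inhibition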
Gli-Sufu block: Gli-Sufu pathway antagonism. Sufu-KO-LIGHT fibroblasts, Gli luciferase reporter luminescence. 340,000 tested, 0.74% active. AID 588413. inhibition, % at 5 µM;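 active = inhibition above about 55%, limit read from the data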;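 also: 0% = DMSO-treated cells and 100% = wells with medium but no cells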
Jurkat NFkB inh: inhibitors of the PMA/ionomycin-induced NF-kB reporter in Jurkat cells; PMA/ionomycin-induced NF-kB luciferase reporter, luminescence; 330,000 tested, 0.53% active; inhibition, % at 4 µM; in the data active = inhibition above about 50%
Jurkat NFkB conf: inhibitors of the PMA/ionomycin-induced NF-kB reporter in Jurkat cells, retest; AID 435020; Jurkat NF-kB luciferase, 16 h; 2,700 tested, 27% active; shares compounds with Jurkat NFkB inh; inhibition, % at 4 µM;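 active = inhibition reaching about 45% at 4 µM in either replicate, limit read from the data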;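 also: plate controls were PMA/ionomycin stimulated DMSO wells for no effect and unstimulated DMSO wells for full effect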
The depositor's hits bear a star; x = no result shown.

SMILES | SMARCA2 activ | 697 NFkB inh | esBAF inh | Gli-Sufu block | Jurkat NFkB inh | Jurkat NFkB conf
CC(C)Cc1cc(C(=O)Nc2cccc(O)c2)no1 | 4 | 14 | -27 | -5 | -203 | -112
Clc1ccc2nc3c4ccccc4cnn3c2c1 | 5 | -174 | x | -42 | -160 | -121
CCOC(=O)C1CCCN(C(=O)c2cnn3c(C(F)(F)F)cc(-c4ccccc4)nc23)C1 (stereo not given) | -2 | 19 | -10 | 13 | 24 | x
O=C(Nc1nc2c(s1)CCCC2)c1ccc2ncsc2c1 | 1 | -224 | -8 | -72 | -183 | -86
C/C(=N\NC(=O)c1cccc2ccccc12)c1ccccn1 | -2 | -30 | -23 | 80* | 95* | 18
O=C(C[C@H]1C[C@@H]2c3cc(NC(=O)C4CCOCC4)ccc3O[C@@H]2[C@H](CO)O1)NCc1ccc2c(c1)OCO2 | x | x | -7 | x | x | x
CCOc1ccc(-c2nnc(-c3ccccc3)n2-c2ccccc2)cc1 | 7 | -61 | 24 | -7 | -6 | x
Cc1cc(C)c(C)c(OCC(=O)O/N=C(\N)c2ccncc2)c1 | -4 | 0 | -2 | 0 | 0 | x
Cc1cc(C)cc(N/C(N)=N/c2nc(C)cc(C)n2)c1 | -3 | -14 | x | 22 | 51* | 10
COc1ccc(-n2nnnc2/C=C\Nc2ccccc2C(=O)c2ccccc2)cc1 | 3 | -27 | -1 | 5 | 53* | 9
Cc1cc(Sc2ccc([N+](=O)[O-])cn2)ccc1Br | 1 | 14 | x | 5 | 62* | 25
CC1(C)CC(=O)C=C(c2ccc(CO)cc2)C1=O | -1 | x | -7 | x | x | x
C[C@@H]1CCCCO[C@@H](CN(C)Cc2ccc(C(F)(F)F)cc2)[C@H](C)CN([C@H](C)CO)C(=O)c2cc(NS(=O)(=O)c3cccs3)ccc2O1 | x | x | 4 | x | x | x
O=C(N[C@@H]1CC[C@@H](CCn2cc(-c3ccc(F)cc3)nn2)O[C@@H]1CO)c1cnccn1 | x | x | -1 | x | x | x
CN(C)c1cc[n+](CC(=O)Nc2ccc(Oc3ccccc3)cc2)cc1 | -5 | -14 | x | 23 | 85* | 36
O=C(NC[C@@H]1[C@@H](c2ccccc2)[C@@H](CO)N1C(=O)Cc1ccncc1)C1CCC1 | x | x | 4 | x | x | x
CC(=Nc1ccc(Br)cc1)c1sc2ccccc2c1O | 2 | -130 | 2 | -113 | -201 | -13
N/C(=N\OC(=O)c1ccccc1Cl)c1ccc(Cl)cc1 | 8 | -217 | x | -69 | -166 | -123
COCC(=O)N1C[C@H](C)[C@H](OC)CN(C)C(=O)c2cc(NS(C)(=O)=O)ccc2OC[C@H]1C | x | x | 3 | x | x | x
CC(C)(C)[S@@](=O)N1Cc2cc(C(=O)N3CCc4ccccc4C3)nc(-c3cccc(-c4ccncc4)c3)c2[C@H]1CCO | x | x | 13 | x | x | x
COc1cccc(N=C(N)N=C(N)N)c1 | -3 | -16 | -2 | -2 | -13 | x
COc1ccc(CCN2C(=O)C3C4C=CC(C3C2=O)C2C(=O)N(CCc3ccc(OC)c(OC)c3)C(=O)C42)cc1OC (stereo not given) | x | 21 | -4 | 8 | 59* | 56*
C[C@@H]1CN([C@@H](C)CO)C(=O)c2cccc(NC(=O)Nc3ccc(F)cc3)c2O[C@H]1CN(C)Cc1ccc(Oc2ccccc2)cc1 | x | x | 3 | x | x | x
COc1ccccc1C(=O)Nc1nc2ccccc2s1 | -8 | 2 | -84 | 67* | 62* | 71*
CCO[C@H]1OC(C(=O)NCc2nc3ccccc3[nH]2)=C[C@@H](C2CC2)[C@@H]1CCCO | -1 | -11 | 3 | 15 | 61* | 46
SMILES | SMARCA2 activ | 697 NFkB inh | esBAF inh | Gli-Sufu block | Jurkat NFkB inh | Jurkat NFkB conf
COC(=O)c1ccc(CSc2n[nH]c(=S)s2)o1 | 0 | -10 | 5 | 6 | 1 | x
COC(=O)/C=C/c1ccccc1S(=O)(=O)N(Cc1ccccc1)Cc1ccco1 | -2 | -90 | -18 | 9 | 56* | 7
Cc1cc(-c2ccc(S(=O)(=O)N(C)c3ccc(C)c(C)c3)s2)on1 | -3 | -56 | -18 | 26 | 57* | 40
Cc1ccc(O)c(N/C=C/C(=O)c2ccc(F)cc2)c1 | 5 | -50 | 63* | 24 | 85* | 14
C/C=C/c1ccc2c(c1)O[C@H](CN(C)C(=O)Cc1cccnc1)[C@H](C)CN([C@@H](C)CO)S2(=O)=O | x | x | -1 | x | x | x
O=C(NC1CCCC1)c1cc(-c2ccccc2Cl)on1 | 6 | -109 | 27 | -41 | -124 | x
CCCN1C[C@@H](C)[C@@H](OC)CN(C)C(=O)c2ccc(NS(=O)(=O)c3ccccc3)cc2OC[C@@H]1C | x | x | -1 | x | x | x
COc1ccc(NC(=O)N(C)C[C@@H]2Oc3ncc(-c4ccc(C#N)cc4)cc3C(=O)N([C@H](C)CO)C[C@H]2C)cc1 | x | x | 2 | x | x | x

Bioassay records deposited in PubChem by several laboratories.
